# Measurements from PubChem BioAssay.
# Target: Neurogenic locus notch homolog protein 2 (Homo sapiens) (UniProt Q04721)
# Test: small molecules binding Notch2 protein – biochemical, small-molecule microarray, 635 nm fluorescence, stem cell growth factors, primary screen (AID 1073)
# Settings: higher = more signal
# Neurogenic locus notch homolog protein 2 (Homo sapiens), sequence (Q04721 whole entry, looked up): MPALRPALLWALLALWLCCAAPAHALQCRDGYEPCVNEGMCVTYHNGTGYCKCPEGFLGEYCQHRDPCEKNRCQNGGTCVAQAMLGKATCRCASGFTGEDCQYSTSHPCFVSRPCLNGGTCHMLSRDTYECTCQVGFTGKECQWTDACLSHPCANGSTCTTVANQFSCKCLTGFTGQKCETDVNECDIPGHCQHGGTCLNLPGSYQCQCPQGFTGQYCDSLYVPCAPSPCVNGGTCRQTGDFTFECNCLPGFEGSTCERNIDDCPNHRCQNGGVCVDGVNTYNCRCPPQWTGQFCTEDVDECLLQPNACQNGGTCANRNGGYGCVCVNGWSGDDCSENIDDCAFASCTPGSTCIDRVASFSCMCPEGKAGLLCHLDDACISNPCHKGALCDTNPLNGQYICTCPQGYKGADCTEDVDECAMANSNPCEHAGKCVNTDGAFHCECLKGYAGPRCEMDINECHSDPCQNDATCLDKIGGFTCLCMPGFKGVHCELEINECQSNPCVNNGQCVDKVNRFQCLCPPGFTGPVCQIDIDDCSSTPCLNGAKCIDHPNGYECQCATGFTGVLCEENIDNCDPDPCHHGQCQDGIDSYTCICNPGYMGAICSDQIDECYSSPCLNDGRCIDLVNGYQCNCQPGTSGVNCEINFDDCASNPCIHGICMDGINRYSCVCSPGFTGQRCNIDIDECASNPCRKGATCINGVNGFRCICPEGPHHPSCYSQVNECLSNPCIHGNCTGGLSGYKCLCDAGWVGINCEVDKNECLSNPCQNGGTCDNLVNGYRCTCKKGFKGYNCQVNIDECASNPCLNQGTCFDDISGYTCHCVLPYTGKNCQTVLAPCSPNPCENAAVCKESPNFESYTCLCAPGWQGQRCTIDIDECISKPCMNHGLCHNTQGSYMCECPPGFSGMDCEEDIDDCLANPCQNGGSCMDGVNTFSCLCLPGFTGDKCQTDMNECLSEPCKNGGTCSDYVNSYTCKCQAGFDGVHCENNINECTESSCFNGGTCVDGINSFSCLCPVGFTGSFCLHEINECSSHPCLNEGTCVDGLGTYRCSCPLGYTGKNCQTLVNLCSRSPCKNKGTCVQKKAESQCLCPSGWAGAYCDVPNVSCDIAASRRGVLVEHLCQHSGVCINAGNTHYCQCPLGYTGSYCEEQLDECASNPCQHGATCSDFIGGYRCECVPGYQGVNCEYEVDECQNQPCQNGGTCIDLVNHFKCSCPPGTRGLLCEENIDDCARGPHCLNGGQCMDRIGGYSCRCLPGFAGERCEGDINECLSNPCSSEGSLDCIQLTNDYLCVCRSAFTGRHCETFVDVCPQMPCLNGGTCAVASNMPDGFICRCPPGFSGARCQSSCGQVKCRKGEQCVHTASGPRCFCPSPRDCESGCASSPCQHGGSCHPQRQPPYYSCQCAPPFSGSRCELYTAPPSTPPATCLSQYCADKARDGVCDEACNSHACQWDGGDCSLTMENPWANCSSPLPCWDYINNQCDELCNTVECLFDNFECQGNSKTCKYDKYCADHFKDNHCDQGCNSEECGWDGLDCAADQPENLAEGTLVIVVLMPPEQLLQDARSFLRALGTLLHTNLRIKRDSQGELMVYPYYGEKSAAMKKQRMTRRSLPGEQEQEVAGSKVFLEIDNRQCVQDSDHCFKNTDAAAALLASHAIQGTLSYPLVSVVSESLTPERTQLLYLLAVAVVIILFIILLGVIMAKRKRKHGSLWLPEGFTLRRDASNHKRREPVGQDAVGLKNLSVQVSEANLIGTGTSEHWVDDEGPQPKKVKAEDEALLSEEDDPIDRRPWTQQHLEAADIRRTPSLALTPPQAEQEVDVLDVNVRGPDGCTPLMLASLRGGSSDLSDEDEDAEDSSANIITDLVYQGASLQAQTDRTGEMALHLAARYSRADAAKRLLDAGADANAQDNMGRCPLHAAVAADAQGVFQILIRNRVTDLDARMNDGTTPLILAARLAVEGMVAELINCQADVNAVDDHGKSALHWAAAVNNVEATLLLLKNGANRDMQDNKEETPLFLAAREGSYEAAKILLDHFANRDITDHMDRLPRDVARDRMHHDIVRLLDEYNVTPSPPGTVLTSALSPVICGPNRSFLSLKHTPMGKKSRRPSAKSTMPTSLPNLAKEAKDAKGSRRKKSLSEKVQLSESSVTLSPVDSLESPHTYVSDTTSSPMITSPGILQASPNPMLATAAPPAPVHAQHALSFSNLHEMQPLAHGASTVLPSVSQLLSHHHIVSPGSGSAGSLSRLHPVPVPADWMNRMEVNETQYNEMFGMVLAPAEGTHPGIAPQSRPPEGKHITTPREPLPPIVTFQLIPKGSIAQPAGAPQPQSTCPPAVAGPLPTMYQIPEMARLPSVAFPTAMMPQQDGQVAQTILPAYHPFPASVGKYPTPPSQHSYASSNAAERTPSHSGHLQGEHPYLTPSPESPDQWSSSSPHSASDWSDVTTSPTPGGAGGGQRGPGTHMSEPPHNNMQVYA
row,Structure (SMILES),composite z-score
1,CC(C)c1ccc(NN2C(C(O)C(C)c3ccccc3)C=CC3C(=O)N(c4ccccc4)C(=O)C32)cc1 (stereo not given),1.71
2,Cc1ccc(S(=O)(=O)N2[C@@H](c3ccccc3)C(C(=O)O)=C[C@H]2C(C)(C)C)cc1,1.45
3,CCOC(=O)C1=CC[C@@H](c2ccccc2)N(S(=O)(=O)c2ccc(C)cc2)[C@@H]1C#N,1.25
4,COCCOC(=O)N1C(=O)[C@@]2(c3cc(C#CCC(C(=O)OC)C(=O)OC)ccc31)[C@H](C(=O)N1CCc3cc(OC)c(OC)cc3C1)[C@H]1C(=O)O[C@H](c3ccccc3)[C@H](c3ccccc3)N1[C@@H]2c1ccccc1OCCO,1.44
5,CN(C)CCCC[C@@H]1NC(=O)[C@H]2C[C@@H](C(=O)NCCCCCCNC(=O)CS)[C@@H](c3cccc(OCCO)c3)N2C1=O,-0.486
6,COc1cc2c(cc1O)C(C)N(Cc1sc3ccccc3c1Cl)CC2 (stereo not given),-0.246
7,COCCOC(=O)N1C(=O)[C@@]2(c3cc(C#CCC(C(=O)OC)C(=O)OC)ccc31)[C@H](c1ccc(O)cc1)N1[C@H](c3ccccc3)[C@H](c3ccccc3)OC(=O)[C@H]1[C@@H]2C(=O)N1CCc2cc(OC)c(OC)cc2C1,1.21
8,CCOC(=O)C1=CCC(c2ccncc2)N(S(=O)(=O)c2ccc(C)cc2)C1 (stereo not given),1.32
9,COC(=O)[C@@]1(Cc2ccc(F)cc2)[C@H]2c3cc(C(=O)N4CCCC4)n(Cc4ccc(C(F)(F)F)nc4)c3C[C@H]2CN1C(=O)c1ccccc1,1.74
10,CC(C)(C)OC(=O)CC[C@@]1(C(N)=O)N=C(c2ccc(OCCCO)cc2)O[C@@H]1c1ccccc1CN=[N+]=[N-],1.57
